Rows were chosen to be rich in hits. Some 4.3% of all compounds tested hit in one or more screens of this group.
GRIN3A LBD mod = modulates the human NR3A ligand-binding domain. hit rate 2.5% among 340,000. NR3A LBD differential scanning fluorimetry, Tm shift; 0% = protein alone, 100% = glycine-bound protein. Tm shift relative to glycine control, % at 25 µM. AID 1259313;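 active = melting temperature shift of at least 10% of the positive control shift, at one fixed dose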
rCAG binder = r(CAG) repeat RNA binding; TO-PRO-1 dye displacement fluorescence; inhibition, % at 3 µM; hit rate 1.3% among 370,000;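 active = inhibition above the plate cutoff, the mean of all test compounds on that plate plus 3 SD, cut at about 35% in these data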;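 also: higher means more dye released from RNA so lower well fluorescence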
NadD inh = inhibitors of Staphylococcus aureus NadD. purified NadD enzyme, colorimetric absorbance read-out. inhibition, % at 20 µM. hit rate 0.78% among 360,000. AID 602399; in the data active = inhibition above about 26%
FAS-TE inh = blocks the thioesterase domain of human fatty acid synthase. P49327. recombinant FAS-TE, OMFH fluorogenic substrate, fluorescence endpoint. inhibition, % at 15 µM. hit rate 0.67% among 360,000;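 active = compounds whose normalised, plate-corrected inhibition of enzyme fluorescence in the single-dose primary screen is 50% or more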
FAS-TE inh conf = FAS thioesterase (human) inhibition, confirmation. shares compounds with FAS-TE inh. recombinant FAS-TE, OMFH fluorogenic substrate, fluorescence. inhibition, % at 15 µM. hit rate 45% among 2,300. AID 624325;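 active = compounds inhibiting the enzyme by at least 50% at 15 µM in any one of the replicates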
Of the large screens only hits and unclear results are named; the others gave an inactive call (follow-up assays come after a bar, where shown).

COc1ccc([N+](=O)[O-])cc1/C=N/NC(=O)CNC(=O)c1cccc(F)c1	FAS-TE inh 70 | FAS-TE inh conf 75
Cc1ccc(/C=N\NC(=O)C2CN(S(=O)(=O)c3ccccc3)CCN2S(=O)(=O)c2ccccc2)cc1 (stereo unspecified)	FAS-TE inh 81 | FAS-TE inh conf inactive
CC(=O)Nc1ccc(S(=O)(=O)N2CCC(c3nc4ccccc4[nH]3)CC2)cc1	none
CC1(OC(=O)C2CCCC2)C(=O)C=C2C=C(c3ccsc3)N(C3CCCC3)C=C2C1=O (stereo unspecified)	none
CCn1cc(C(=O)NCc2ccco2)c(=O)c2cc(S(=O)(=O)N3CCC(C)CC3)ccc21	FAS-TE inh 74 | FAS-TE inh conf 84
CCOc1ccc(Nc2c3ccccc3nc3ccccc23)cc1	none
N#CC(C#N)=c1ccc2c(c1)N1C3=C(CCCC3)CC3CCCCC31N=2 (stereo unspecified)	FAS-TE inh 51 | FAS-TE inh conf inactive
Cc1c(CC(=O)O)c(=O)oc2cc(OCc3nn[nH]n3)ccc12	none
COc1ccc(S(=O)(=O)N2CCN(C(=O)c3cccc(S(=O)(=O)N4CCCC4)c3)CC2)cc1	none (no result: GRIN3A LBD mod)
COC(=O)C[C@H]1CC[C@H]2[C@H](COc3ccc(NC(=O)Cc4cccs4)cc3C(=O)N2C)O1	none (no result: GRIN3A LBD mod, NadD inh, FAS-TE inh)
COC(=O)c1cc(-c2ccc(C)c3ccccc23)c(=O)n2c1CCC2	none (no result: GRIN3A LBD mod, NadD inh, FAS-TE inh)
O=C(OC(c1ccccc1)c1nccc2ccccc12)c1cc([N+](=O)[O-])cc([N+](=O)[O-])c1 (stereo unspecified)	FAS-TE inh 50 | FAS-TE inh conf inactive
COc1cc(C(=O)NC(=S)Nc2ccccc2[N+](=O)[O-])cc(OC)c1OC	FAS-TE inh 65 | FAS-TE inh conf inactive
O=C(Nc1c(C(=O)N2CCOCC2)cnn1-c1ccccc1)c1ccc([N+](=O)[O-])cc1	FAS-TE inh 52 | FAS-TE inh conf 56
C=CCn1c(O)c(N=NC(=S)Nc2ccccc2F)c2cc(S(=O)(=O)N3CCOCC3)ccc21	NadD inh 38, FAS-TE inh 59 | FAS-TE inh conf inactive
CC(C)CCNC(=O)C1CC(c2cccc([N+](=O)[O-])c2)=NO1 (stereo unspecified)	FAS-TE inh 53 | FAS-TE inh conf 59
CCOC(=O)c1cc2c(=O)n3ccccc3nc2n(CC2CCCO2)c1=NC(=O)/C=C/c1ccccc1 (stereo unspecified)	FAS-TE inh 80 | FAS-TE inh conf 83
CC(=O)Nc1ccc(NC(=O)c2nc(S(=O)(=O)Cc3cccc(C)c3)ncc2Cl)cc1	none
COc1ccc(N2C(=O)N3[C@H](c4ccc(Cl)cc4)[C@@H]4C(=O)N(C5CCCCC5)C(=O)[C@@H]4[C@]3(Cc3ccc(Cl)cc3)C2=O)cc1	FAS-TE inh 88 | FAS-TE inh conf inactive
O=C(NCc1ccccc1)/C(=C/c1cccc([N+](=O)[O-])c1)NC(=O)c1ccco1	FAS-TE inh 69 | FAS-TE inh conf 79
Cc1ccc(C(C(=O)NCc2ccccc2)N(Cc2cccs2)C(=O)c2ccc3c(c2)OCCO3)cc1 (stereo unspecified)	FAS-TE inh 51 | FAS-TE inh conf inactive
CCn1cc(C(=O)NCc2ccco2)c(=O)c2cc(S(=O)(=O)N3CC(C)CC(C)C3)ccc21 (stereo unspecified)	FAS-TE inh 78 | FAS-TE inh conf 87
C[C@H]1CN(C(=O)OC(C)(C)C)CCN1c1ccc(N2CCS(=O)(=O)CC2)c(C#N)c1	none (no result: GRIN3A LBD mod, NadD inh, FAS-TE inh)
COc1ccc(CN2C(=O)N3Cc4ccc(C)cc4C3CS2(=O)=O)cc1 (stereo unspecified)	none (no result: GRIN3A LBD mod, NadD inh, FAS-TE inh)
CCOc1ccc(C2=C(C=C(C#N)C#N)C(c3ccccc3)c3ccccc3O2)cc1 (stereo unspecified)	none
CCc1ccc(S(=O)(=O)ON2C(=O)c3ccccc3C2=O)cc1	GRIN3A LBD mod 16, FAS-TE inh 81 | FAS-TE inh conf 72
CCCCNC(=O)C1(C(=O)c2ccc(OC)cc2)CC(C(=O)OCC)=NO1 (stereo unspecified)	none (no result: GRIN3A LBD mod, NadD inh, FAS-TE inh)
CCN(Cc1ccccc1)c1ccc(/C=N/NC(=O)c2cccc(S(=O)(=O)N3CCOCC3)c2)cc1	FAS-TE inh 82 | FAS-TE inh conf inactive
Cc1cccc2cc(CN(Cc3cccs3)S(=O)(=O)c3ccc4c(c3)OCCO4)c(=O)[nH]c12	FAS-TE inh 73 | FAS-TE inh conf inactive
COCCCn1cc(CN2CC=CS2(=O)=O)nn1	none (no result: GRIN3A LBD mod, NadD inh, FAS-TE inh)
